Compound activity: PubChem BioAssay, National Center for Advancing Translational Sciences (NCATS)
G9a block = G9a (human) methyltransferase inhibition. Q96KQ7. G9a H3K9 monomethylation, AlphaScreen, 2 h. Potency, µM (highest dose often 102 µM), without a hit: at the highest dose activity, negative = inhibition, hits mostly inhibitors. hit rate 8.8% among 350,000. AID 504332; also: % is scaled to controls: 0 for no effect and ±100 for the full control effect; nearly all actives have a fitted effect of over 75% in size
Target sequence (Q96KQ7 913-1193 limits assumed): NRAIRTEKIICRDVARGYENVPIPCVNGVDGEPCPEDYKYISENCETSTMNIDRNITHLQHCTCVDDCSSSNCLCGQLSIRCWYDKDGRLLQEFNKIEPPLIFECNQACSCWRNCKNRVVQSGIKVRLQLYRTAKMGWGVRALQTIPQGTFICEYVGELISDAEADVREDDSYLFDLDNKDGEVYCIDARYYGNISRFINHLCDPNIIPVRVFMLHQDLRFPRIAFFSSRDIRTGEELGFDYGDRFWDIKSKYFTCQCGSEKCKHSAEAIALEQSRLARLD
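Signal arises when biotinylated H3K9 peptide, once monomethylated, bridges streptavidin donor and antibody-captured acceptor beads. Enzyme at 20 nM was preincubated 15 min with test compounds; peptide 500 nM and SAM 20 uM then reacted for 2 h.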
JMJD2A Tudor inh = blocks the human JMJD2A Tudor domain; Potency, µM (top dose mostly 114 µM), for inactives: at the top dose activity change, negative = inhibition, usual class: inhibitors; O75164; hit rate 4.4% among 390,000; AlphaScreen JMJD2A-Tudor / H3K4me3 peptide binding; also: % is scaled to controls: 0 for no effect and ±100 for the full control effect; nearly all actives have a fitted effect of over 50% in size
HP1b binding inh = inhibitors of HP1-beta chromodomain binding to methylated histone tails; Potency, µM (doses to about 114 µM), inactives show top-dose activity change, negative = inhibition, actives largely listed as inhibitors; AlphaScreen HP1-beta / biotin-H3K9me3 peptide binding; hit rate 0.56% among 390,000; P83916; also: nearly all actives have a fitted effect of over 70% in size
Target sequence (P83916 whole entry, looked up): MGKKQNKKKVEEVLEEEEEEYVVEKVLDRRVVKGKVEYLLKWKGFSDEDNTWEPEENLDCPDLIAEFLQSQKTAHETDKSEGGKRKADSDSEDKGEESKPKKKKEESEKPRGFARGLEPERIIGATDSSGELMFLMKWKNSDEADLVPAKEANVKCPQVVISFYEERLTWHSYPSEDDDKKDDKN
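HP1-beta protein (50 nM final) preincubated 30 min at room temperature with biotinylated H3(1-18)K9me3 peptide (50 nM) in PBS pH 7.4, 0.01% Tween-20, then compound added for 30 min. AlphaScreen streptavidin donor/nickel chelate acceptor beads (10 ug/mL final), 30 min dark, luminescence read.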
BAZ2B block = blocks human BAZ2B; hit rate 4.4% among 360,000; AlphaScreen BAZ2B-H3K14Ac peptide displacement; Q9UIF8; Potency, µM (highest dose often 114 µM), for inactives: at the top dose activity change, negative = inhibition, most hits filed as inhibitors; also: % is scaled to controls: 0 for no effect and ±100 for the full control effect; nearly all actives have a fitted effect of over 60% in size
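Compounds, titrated to a top concentration of 110 uM, were incubated 30 min at room temperature with preformed BAZ2B/acetyl-K14 H3 peptide complex (50 nM each). Proximity signal was measured by AlphaScreen after 20 min with beads.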
GLS inh = inhibitors of human glutaminase (GLS). Potency, µM (highest dose often 45.5 µM), for inactives: at the top dose activity change, negative = inhibition, usual class: inhibitors. hit rate 0.21% among 410,000. GLS enzymatic activity, qHTS titration. O94925; also: % is scaled to controls: 0 for no effect and ±100 for the full control effect
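Compounds were pin-transferred onto hKGA, after which L-glutamine (1 mM solution) and a detection mix of glutamate oxidase, HRP and Amplex Red were added. Initial and 30 min RT fluorescence reads were collected.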
Numbers without * were called inactive; ? = inconclusive; . = not tested or not shown; ! = repeats disagree; [ ] = remark or other dose. Only some compounds are listed: those with a hit (about 10% of all), similar ones and a draw of the others. Calls follow the shape of the dose curve; as a rule, active = well fitted curve in the direction sought with a large enough effect; inconclusive = small, poorly fitted or top-dose-only effect, or another doubt; inactive = no such curve, though single readings can be large; an effect the other way counts as inactive or inconclusive. Potency is read from the fitted curve at half-maximal effect.

SMILES	G9a block	JMJD2A Tudor inh	HP1b binding inh	BAZ2B block	GLS inh
CC(C)c1ccc(N2C(=O)NC(=O)/C(=C/c3cnc(-c4ccccc4)nc3)C2=O)cc1	3.5µM*	89µM*	-5%	?	4%
O=S(=O)(Nc1c(O)ccc2ccccc12)c1ccc(F)cc1	.	?	?	.	0%
CN1CCC(n2nccc2N)CC1	0%[12.7 µM]	2%	23%	-9%	16%
CCOC(=O)C1(c2ccccc2)CCN(CC(=O)Nc2ccc(C)cc2)CC1	?	-9%	40%	-24%	1%
CSc1ncc(/C=C2/C(=O)NC(=O)N(c3ccc(C(C)C)cc3)C2=O)cn1	7.9µM*	?	-15%	-12%	-13%
CN1CCN(c2cccc3c2C(=O)c2ccccc2C3=O)CC1	?	?	-13%	?	7%
O/N=C/c1c[nH]c2ccccc12	-5%	-13%	15%	-7%	22%
CCC(=Nc1ccc(OC)cc1OC)c1c(O)n(C2CCCCC2)c(=O)[nH]c1=O	-19%[2.33 µM]	-36%	-5%	4%	-3%
COc1cc(CN2CCNCC2)cc(OC)c1OC	.	-17%	11%	4%	-1%
COc1ccc(N2CCN(CCCN)CC2)cc1	.	10µM*	?	.	43%
Cc1c(C)c2cc(Cl)c(OCC(=O)N3C[C@H]4C[C@@H](C3)c3cccc(=O)n3C4)cc2oc1=O	24%[12.7 µM]	-22%	16%	-5%	2%
CCN(CC)C(=O)c1ccc(NC(=O)c2cccc(C(F)(F)F)c2)cc1	15%	-2%	40%	-2%	2%
CN1C(=O)/C(=C/c2ccc(Cl)s2)C(=O)NC1=S	.	25µM*	7%	-38%	69%
CCOc1cc(C=C2C(=O)NC(=O)NC2=O)ccc1OS(=O)(=O)c1ccccc1	22µM*	79µM*	11%	-9%	1%
COc1ccc(C2SCC(=O)Nc3c2c(=O)[nH]n3C2CCCCCC2)cc1 (centres undefined)	71µM*	-15%	26%	14%	-17%
COc1cccc(CN2CCNCC2)c1	79µM*	-10%	37%	-6%	8%
CCOc1ccc(N2C(=O)/C(=C/c3ccc(C)o3)C(=O)NC2=S)cc1	.	25µM*	?	?	?
CCCn1c(C(C)C)n[nH]c1=S	35µM*	?	31%	3%	14%
O=C(CCCCCn1c(=S)[nH]c2ccccc2c1=O)N1CCC2(CC1)OCCO2	50µM*	-23%	40%	-7%	-2%
CN1CCN(c2ccc(NC(=O)Oc3ccccc3)cc2)CC1	3.5µM*	-23%	-1%	-1%	75%
COC(=O)c1c(C)n(Cc2ccco2)c2ccc(O)cc12	?	-12%	13%	-35%	-2%
CCCCCCCSc1cc(OC)c(CCN(C)C)cc1OC	?	35µM*	?	25µM*	0%
CN1CCN(c2ccc(N)cc2Cl)CC1	40µM*	?	28µM*	?	0%
O=C1C(Cc2cnc[nH]2)NC(=S)N1c1ccccc1 (centres undefined)	50µM*	?	22%	-3%	6%
N#CC(C#N)=Cc1ccc([N+](=O)[O-])c(O)c1	8.9µM*	.	.	.	.
SMILES	G9a block	JMJD2A Tudor inh	HP1b binding inh	BAZ2B block	GLS inh
OCCN(CC#CC(O)(c1ccccc1)C1CCCC1)CCO (centres undefined)	50µM*	?	23%	-33%	10%
O=C1NC(=O)N(c2ccc(Cl)cc2)C(=O)/C1=C\c1ccc(Sc2nc3ccccc3[nH]2)o1	3.2µM*	10µM*	40µM*	28µM*	-21%
N=C(N)c1ccc(CS(=O)(=O)F)cc1	-85%[59 µM]	.	.	.	.
Cc1ccc(/C=C2\C(=O)NC(=O)N(CCc3ccc(F)cc3)C2=O)o1	3.2µM*	-24%	27%	-8%	2%
c1cncc(C2Nc3cccc4cccc(c34)N2)c1	11µM*!	?	?	?	20%
COc1cc2c(ccc3c4cc(OC)c(OC)cc4c[n+](C)c23)cc1O	.	-26%	20%	.	20%
C[N+]12CCC(CC1)C(=C(c1ccccc1)c1ccccc1)C2	3.5µM*	-13%	12%	4%	8%
Cc1cccc(N2CCN(C(=O)C34CC5CC(CC(C5)C3)C4)CC2)c1C	1.6µM*	-7%	57%	-15%	2%
O=C1CC(c2ccccc2)CC(O)=C1C=NCCN1CCN(C(=O)Cc2ccccc2)CC1 (centres undefined)	79µM*	-11%	44%	10%	1%
OCCNCCc1c[nH]c2ccc(OCc3ccccc3)cc12	?	40µM*	-9%	?	3%
O=C(CCN1CC=C(c2ccccc2)CC1)NCc1ccccc1	.	.	.	.	9%
Cc1nn(CCC#N)c2c1P(=S)(N1CCCC1)OC(c1ccc(F)cc1)=N2 (centres undefined)	16µM*	?	14µM*	?	?
O=c1[nH]c(=S)n(C2CC2)c(O)c1C=Nc1ccc2c(c1)OCO2	71µM*	-12%	32%	3%	-1%
N#CC(C#N)=Cc1ccc(C=C(C#N)C#N)cc1	50µM*	-14%	26%	-23%	1%
Cc1ccccc1-n1c(O)c(/C=N/NC(=O)c2ccccc2O)c(=O)[nH]c1=S	32%[59 µM]	-28%[11.4 µM]	-8%	45µM*	?
CCOc1ccc(N2C(=O)NC(=O)/C(=C\c3ccc(N4CCCCC4)o3)C2=O)cc1	45µM*	-14%	-4%	-7%	-1%
CCc1cccc(NC(=O)Cn2c(=O)oc3cc(S(=O)(=O)N4CCOCC4)ccc32)c1	-16%	-12%	27%	23%	3%
Clc1cccc(CNCCc2c[nH]c3ccccc23)c1	11%[2.33 µM]	7.1µM*	?	50µM*	12%
CCN1C(=O)N(CC)C(=O)C2(Cc3ccccc3N3CCN(c4ccccc4)CC32)C1=O (centres undefined)	2µM*	-22%	42%	?	12%
O=C(COC(=O)Cc1ccccc1)Nc1nnc(-c2ccccc2)o1	0%[0.501 µM]	-21%	42%	-11%	23%
CCN1CCN(CC(c2ccccc2)c2ccccc2)CC1	?	0.79µM*	?	10µM*	5%
COc1cc(CN=Cc2c(O)n(Cc3ccccc3)c(=S)[nH]c2=O)cc(OC)c1	.	-1%	34%	-8%	-10%
Nc1ccc(C2(c3ccc(N)cc3)CN3CCC2CC3)cc1	5.6µM*	-24%	3%	-3%	26%
